# Rac1 act GTP bind: alters GTP binding to activated mutant human Rac1 | GST-Rac1 activated beads, fluorescent GTP binding, flow cytometry; actives lie on both sides; 100% means binding = to untreated wells | P63000 | percent activity (GTP binding), % at 10 µM | hit rate 0.11% among 190,000;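 active = GTP binding at least 20 percentage points away from the 100% baseline, in either direction, so actives lie on both sides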
# Rab2 wt GTP: changes GTP binding to wildtype dog Rab2A, up or down; GST-Rab2 wt beads, Bodipy-GTP binding, flow cytometry; AID 760; P61105; GTP binding activity, % at 10 µM; hit rate 0.19% among 190,000;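 active = GTP binding activity at least 20 points away from 100%, either lowered or raised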;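 note: 0% = beads with excess unlabeled GTP and 100% = no-compound control corrected for plate trend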
# Cdc42 wt: modulators (inhibitors or activators) of GTP binding to human Cdc42 wildtype. hit rate 0.2% among 190,000. AID 761. P60953. GST-Cdc42 beads, Bodipy-GTP binding, flow cytometry; actives lie on both sides. percent activity (GTP binding), % at 10 µM;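 active = percent activity GTP binding at least 20 points away from the 100% baseline, either down as inhibitor or up as activator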;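 note: median bead fluorescence of bound Bodipy-FL-GTP at 100 nM; 0% = excess unlabeled GTP control and 100% = no compound control; below 100% means less GTP binding so inhibitor and above means activator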
# Target sequence (P60953 whole entry, looked up): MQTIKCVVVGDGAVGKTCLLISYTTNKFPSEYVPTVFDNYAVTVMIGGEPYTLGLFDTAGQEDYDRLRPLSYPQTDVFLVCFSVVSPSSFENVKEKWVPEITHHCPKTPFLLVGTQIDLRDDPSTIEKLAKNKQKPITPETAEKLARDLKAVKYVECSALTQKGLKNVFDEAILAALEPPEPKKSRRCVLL
# Rac1 wt GTP bind: alters GTP binding to wildtype human Rac1. AID 757. hit rate 0.27% among 190,000. GTP binding activity (% of control), % at 10 µM. GST-Rac1 beads, fluorescent GTP binding, flow cytometry; actives lie on both sides; 0 = cold GTP competed, 100 = untreated;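 active = GTP binding activity at least 20 points away from the 100% control level, either lower or higher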
# Rab7 wt modul: alters GTP binding to wildtype dog Rab7. GTP binding activity (percent of control), % at 10 µM. hit rate 0.055% among 190,000. GST-Rab7 beads, fluorescent GTP binding, flow cytometry; actives lie on both sides; untreated = 100%, excess cold GTP = 0%;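 active = fluorescent GTP binding to Rab7 beads changed by at least 20 points from the 100% baseline, either direction, mostly lower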;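 note: median green fluorescence of bound Bodipy-FL-GTP per Rab7 bead population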
# HRas wt GTP bind: modulators of GTP binding to human HRas wildtype; hit rate 0.14% among 190,000; GTP binding activity, % at 10 µM; GST-Ras wt beads, Bodipy-FL-GTP binding, flow cytometry; actives lie on both sides; AID 759; P01112;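 active = GTP binding activity at least 20% away from the 100% baseline, either lowered as inhibitor or raised as activator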;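 note: 0% = unlabeled GTP competition control and 100% = no-compound control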
# Target sequence (P01112 whole entry, looked up): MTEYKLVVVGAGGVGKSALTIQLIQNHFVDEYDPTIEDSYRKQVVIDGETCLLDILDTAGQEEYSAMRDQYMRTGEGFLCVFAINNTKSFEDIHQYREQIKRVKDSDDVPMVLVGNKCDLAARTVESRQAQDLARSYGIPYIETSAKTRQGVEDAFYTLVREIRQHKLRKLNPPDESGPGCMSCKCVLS
# * marks the source's active call; other numbers are inactive results; ? = inconclusive; [ ] = dose if it differs, or a comment. Hits are enriched below; roughly 0.38% of the tested compounds scored in any of these assays.
SMILES,Rac1 act GTP bind,Rab2 wt GTP,Cdc42 wt,Rac1 wt GTP bind,Rab7 wt modul,HRas wt GTP bind
CCN(CC(=O)NC1CCS(=O)(=O)C1)C(=O)/C=C/c1cccs1 (centres undefined),97,96,94,95,97,93
CCOc1cc(/C=N/NC(=O)c2cc(-c3cccnc3)nc3ccccc23)ccc1O,88,83,83,78*,99,86
CNC(=S)N=Nc1c(O)[nH]c2ccccc12,84,72*,80,69*,85,79*
COC(=O)C1SCC2C(=O)N(Cc3ccccc3)CC(=O)N21 (centres undefined),97,96,97,95,91,92
N#Cc1c(-c2cccc(Br)c2)cc(-c2ccco2)[nH]c1=O,76*,81,79*,75*,86,83
O=[N+]([O-])c1cc(Br)c(O)c(C=Nc2ccc(N3CCOCC3)cc2)c1,84,87,79*,84,97,88
COc1ccc(CCNC(=O)NC2CCCCC2)cc1OC,95,97,97,96,96,96
COc1ccc(-c2csc(NC(=O)c3cccs3)c2C(=O)O)cc1OC,95,90,92,91,102,92
COc1cc(/C=N/Nc2nn3cnnc3c3ccccc23)ccc1O,?,72*,58*,75*,81,62*
Cn1c(O)c(C2=c3ccccc3=NC2=O)[nH]c1=S,90,85,90,79*,94,87
COc1ccc(/C=C(\C#N)C(=O)OCC(=O)NC2CC2)cc1,95,96,95,101,103,97
Cc1cc([N+](=O)[O-])ccc1N=Nc1c(N)[nH]n(-c2ccccc2)c1=O,87,90,88,78*,99,91
O=C(COC(=O)/C=C/c1cccc([N+](=O)[O-])c1)NCc1ccc2c(c1)OCO2,79*,82,82,85,98,88
COc1cc(OC)cc(C(=O)N[C@H](C(=O)OCC(=O)NC(=O)c2cccn2C)C(C)C)c1,96,94,97,99,100,97
O=C(Nc1cccc(Cl)c1)Nc1ccnc(-c2cccnc2)n1,85,67*,64*,77*,93,67*
O=S(=O)(Nc1cc(Sc2ncn[nH]2)c(O)c2ccccc12)c1ccccc1,89,91,95,78*,91,92
COc1ccccc1N1C(=O)c2cccc3c(C(=O)O)ccc(c23)C1=O,98,103,106,114,103,103
N#Cc1c(-c2ccccc2Cl)cc(-c2ccccc2)[nH]c1=S,90,96,93,93,104,95
Cc1cccc(OCC(=O)N/N=C/c2ccc3c(c2)OCO3)c1,78*,83,77*,82,92,85
Cc1c(Cl)c([N+](=O)[O-])nn1CC(=O)N1CCN(Cc2ccccc2)CC1,98,97,98,99,96,95
NS(=O)(=O)c1ccc(Nc2nc(-c3ccc(O)cc3O)cs2)cc1,86,77*,77*,78*,87,78*
Cc1ccc(NC(=S)NNC(=O)c2cn(C)nc2C)cc1,108,114,118,134*[activator],107,113
COc1ccc(OCCN2C(=O)c3ccccc3C2=O)cc1,107,106,111,127*[activator],96,93
Cc1cccn2cc(-c3ccc(Cl)cc3)nc12,93,93,91,93,93,91
COc1cc(CCNc2ccc3nnc(-c4ccccc4)n3n2)cc(OC)c1OC,89,74*,73*,73*,89,71*
O=C(CCc1nnc(CCC2CCCCC2)o1)NCc1ccon1,95,100,96,100,104,99
CCn1cc(C(=O)OCC(=O)c2cc(C)n(-c3ccc(OC(F)F)cc3)c2C)c(=O)c2ccc(C)nc21,78*,76*,79*,74*,92,85

# Compound activity as filed in PubChem BioAssay.
